According to PubChem BioAssay AID1851 (National Center for Advancing Translational Sciences (NCATS), 2009):
Hit rate of the full screen: of about 16,000 compounds, about 4,000 (25%) were called active. About 26% were inconclusive and are not listed. A selection follows. Unmarked numbers belong to inactive results. Calls come from the whole dose curve; as a rule, active = well fitted curve in the direction sought with a large enough effect; inconclusive = small, poorly fitted or top-dose-only effect, or effect the other way; inactive = no such curve, though single readings can be large or run the other way.

Molecular target: Cytochrome P450 2C9 (Homo sapiens) (UniProt P11712)
Sequence (P11712 whole entry, looked up): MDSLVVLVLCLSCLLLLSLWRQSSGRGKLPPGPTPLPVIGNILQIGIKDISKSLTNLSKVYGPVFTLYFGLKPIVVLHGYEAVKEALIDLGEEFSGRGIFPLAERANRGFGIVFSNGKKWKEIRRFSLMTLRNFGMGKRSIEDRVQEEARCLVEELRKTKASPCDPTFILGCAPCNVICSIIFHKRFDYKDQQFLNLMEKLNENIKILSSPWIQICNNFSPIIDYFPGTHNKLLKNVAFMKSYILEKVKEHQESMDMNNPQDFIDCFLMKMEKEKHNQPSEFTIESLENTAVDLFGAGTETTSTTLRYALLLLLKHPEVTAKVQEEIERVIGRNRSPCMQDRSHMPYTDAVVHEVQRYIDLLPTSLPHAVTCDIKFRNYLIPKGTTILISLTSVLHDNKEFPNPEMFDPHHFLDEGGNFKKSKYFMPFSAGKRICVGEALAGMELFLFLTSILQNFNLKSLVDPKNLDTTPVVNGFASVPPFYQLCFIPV
Assay: Cytochrome panel assay with activity outcomes
Settings: recombinant CYP, pro-luciferin dealkylation, luminescence, p450-cyp2c9; series mostly up to 57.1 µM
% is set by controls: 0 for no effect and ±100 for the full control effect.

Structure (SMILES)	AC50	activity, negative = inhibition
CC(=O)c1c(N=CN(C)C)nc(C)nc1-c1ccccc1	inactive	–
CN1CCN(c2ncnc3ccc(-c4ccccc4Cl)cc23)CC1	–	-20.9% [at 2.29 µM]
COc1cc(CNCc2cccs2)ccc1OCC(N)=O	inactive	–
N#CC(CC(=O)O)=C(c1ccccc1)c1ccccc1	–	-16.4% [at 11.4 µM]
COc1cccc(Nc2ncc3nc(C)c(=O)n(CCC#N)c3n2)c1	inactive	–
COCCn1c(=O)c(-c2ccc(F)c(F)c2)nc2cncnc21	inactive	–
NC(=O)c1cc[n+](CC2=C(C(=O)O)N3C(=O)[C@@H](NC(=O)[C@H](c4ccccc4)S(=O)(=O)[O-])[C@@H]3SC2)cc1	inactive	–
O=c1[nH]c2cc([N+](=O)[O-])c([N+](=O)[O-])cc2[nH]c1=O	inactive	–
CN(C(=O)c1c(O)c2ccccc2n(C)c1=O)c1ccccc1	inactive	–
CCOc1ccc(N(C(=O)/C=C/C(=O)Nc2cc(C)on2)C(C(=O)NC2CCCC2)c2ccccc2C)cc1 (stereo not given)	3.16 µM (active)	–
O=S(=O)(c1ccccc1)N1N=C(c2cccs2)CC1c1ccc(Br)cc1 (stereo not given)	1.41 µM (active)	–
CO[C@H]1COC(=O)[C@H]2CCCN2C(=O)[C@@H](C)COC(=O)C/C=C\[C@@H]1C	–	7.11% [at 11.4 µM]
C=CCOc1c2ccc(C(=O)NC3CCCc4ccccc43)cc2nn1C (stereo not given)	inactive	–
COC(=O)[C@](C)(N)Cc1ccc(O)cc1	inactive	–
O=[N+]([O-])c1ccc2ncccc2c1CCc1c([N+](=O)[O-])ccc2ncccc12	–	13% [at 11.4 µM]
Fc1ccc(Nc2nc(-c3ccoc3)nc3ccccc23)cc1	–	8.98% [at 2.29 µM]
O=C(c1cccc(F)c1)N1CCC2(CCN(Cc3ccncc3)CC2)CC1	2.51 µM (active)	–
FC(F)(F)c1ccccc1-c1cncnc1Nc1ccccc1	–	-0.414% [at 2.29 µM]
COc1ccc(C(=O)N2CCC3(CCN(Cc4ccccc4OC)CC3)CC2)cc1	inactive	–
O=C(Nc1ccc(-c2csc(-c3ccccc3)n2)cc1)c1ccccc1Cl	inactive	–

Structure (SMILES)	AC50	activity, negative = inhibition
CCN(c1ccc(NC(=O)COC(=O)c2ccc3ccccc3n2)cc1)C(C)C	20 µM (active)	–
COC(=O)c1sccc1NC(=O)CSc1ccccc1NS(=O)(=O)c1ccc(Cl)cc1	1.78 µM (active)	–
CCCN1C(=O)C2(/C(=C(\O)c3ccc4c(c3)OCCO4)C(=O)C(=O)N2CCCOC)c2ccccc21 (stereo not given)	inactive	–
CC1CCOC2(O1)C(=O)N(CN1CCN(c3ccccc3F)CC1)c1ccccc12 (stereo not given)	inactive	–
Cc1ccc(OC(=O)c2ccc(N3CCOCC3)c([N+](=O)[O-])c2)cc1	14.1 µM (active)	–
O=c1c(-c2cccs2)nc2cncnc2n1-c1ccccc1	10 µM (active)	–
c1cncc(-c2cncnc2-n2ccnc2)c1	–	8.83% [at 2.29 µM]
O=C1O[C@H](CN2CCOCC2)CN1/N=C\c1ccc([N+](=O)[O-])o1	inactive	–
CCOC(=O)C[n+]1c(C)sc2ccc(OC)cc21	14.1 µM (active)	–
CCCn1nc(Oc2nc(NCC)nc(NCC)n2)ccc1=O	inactive	–
C=CCn1c(C)c(C(C)=O)c(N2CCN(c3ccccc3)CC2)nc1=S	12.6 µM (active)	–
O=C1NCC2=C1C(c1ccc(Br)cc1)Nc1ccccc1N2 (stereo not given)	8.91 µM (active)	–
O=C(CN1CCc2ccccc21)NC(=O)NCc1ccco1	15.8 µM (active)	–
Cc1cccc(C(=O)NCN2CCN(c3ccccc3C#N)CC2)c1	inactive	–
CC(C)NC[C@@H](O)COc1cccc2ccccc12	inactive	–
FC(F)(F)c1ccccc1-c1ccc2ncnc(N3CCOCC3)c2c1	–	-28.6% [at 2.29 µM]
CC(=O)Nc1c(C(=O)N2CCOCC2)cnn1-c1ccc(C)c(C)c1	inactive	–
CCn1c(CSCc2ccc(C)cc2)nnc1SCC(=O)NCc1ccccc1	15.8 µM (active)	–
Cc1cccc(C(=O)N2CCN(c3ccc([N+](=O)[O-])c(NCc4ccco4)c3)CC2)c1	3.55 µM (active)	–
CN(C)C(=O)c1ccc(-c2cncnc2NCc2cccs2)cc1	–	-0.243% [at 2.29 µM]

Structure (SMILES)	AC50	activity, negative = inhibition
CCN1CCCC1CNC(=O)CSCc1nc(-c2ccccc2C)oc1C (stereo not given)	inactive	–
O=C(N/N=C\c1ccc(Sc2ccccn2)o1)c1cccc(Br)c1	2.24 µM (active)	–
O=C(O)/C=C\C(=O)NCc1ccccc1	inactive	–
CC(=O)N[C@@H](c1ccccc1)[C@]1(C)C[C@H]1[C@@H](C)C(=O)Nc1ccc2ccccc2c1	6.31 µM (active)	–
O=C(Nc1ccc(S(=O)(=O)N2CCOCC2)cc1)c1ccc(CN2CCc3ccccc3C2)cc1	8.91 µM (active)	–
N/C(=N\c1nc2ccccc2o1)NC(=O)c1ccccc1F	12.6 µM (active)	–
CCNC(=O)c1ccc(-n2nc(C)cc2-c2ccccc2)cc1	7.94 µM (active)	–
CN1CCN(c2ncnc3ccc(-c4ccc5c(c4)OCO5)cc23)CC1	–	14.7% [at 2.29 µM]
CCC(=O)[C@@]1(C)[C@H](C)C[C@@H]2[C@@H]3CCC4=CC(=O)C=C[C@@]4(C)[C@H]3[C@H](O)C[C@]21C	inactive	–
CN1CCC2(CC1)CCN(S(=O)(=O)c1ccccc1)CC2	inactive	–
CN(C)c1ccc(-c2nc(N3CCNCC3)c3ccccc3n2)cc1	–	0.369% [at 2.29 µM]
C#CCSc1nc(Cc2ccc(Cl)cc2)nc2ccccc12	2.82 µM (active)	–
CC[C@@H](CS(=O)(=O)O)[N+](=O)[O-]	–	5.26% [at 11.4 µM]
O=C(CSc1ccc(C(F)(F)F)cc1[N+](=O)[O-])Nc1ccccc1	inactive	–
NN(CC(=O)O)CC(=O)O	–	17.7% [at 11.4 µM]
Cc1oc(-c2ccccc2F)nc1CS(=O)(=O)CC(=O)NCCCN(C)C1CCCCC1	inactive	–
N[C@H](C(=O)O)[C@H](N)C(=O)O	–	17.2% [at 11.4 µM]
CCOC(=O)c1ccc(N)cc1	inactive	–
O=C(COc1cccc(NC(=O)c2cccc([N+](=O)[O-])c2)c1)c1ccc(Br)cc1	0.891 µM (active)	–
Brc1cc2c(cc1/C=N/Nc1nc(N3CCCC3)nc(N3CCOCC3)n1)OCO2	7.08 µM (active)	–
